{"source": "paper PMC11984502", "about": "“A stress-responsive p38 signaling axis in choanoflagellates” (RSC Chemical Biology, 2025)", "note": "In all, about 1,200 compounds were measured (“% viability”: median about 1, lowest 2% from about 0.27 on). What follows is part of a selection rich in the lowest values, with near analogues and random picks from the rest. The numbers are fractions of the control, whatever unit the source prints.", "data": [{"tested_on": "S. rosetta (SrEpac culture)", "conditions": "flow cytometry, 24 h, high-nutrient medium; 10 µM", "values": [{"compound": "CCCc1cc(-c2cncc(OCC(N)Cc3c[nH]c4ccccc34)c2)cc2c(C)n[nH]c12", "note": "(stereo not shown) [KMS_217]", "% viability": 0}]}]}
